# Measurements as given in the supplement of paper PMC8728848.
# This excerpt belongs to a sample that is enriched for the strongest signals.
# B1: B1257 (Bifidobacterium sp) (protein)
# chain: MKKSIRLVAAIAALAMTAGISACGSSTNGNQAKSDVTAQDVETALTDTSKNVELTVWAYSAKQMEPTVKAFEKKYPHIKINFVNTGAAGDHFTKFQNVVQAQKDIPDVVQMGANKFQQFAVSGALLNFANDSIEKAWSKLYTKTAWAQVHYAGGLYGAPQDATPLANYVRKDILDEHNLQVPESWEDIYNEGIKLHKEDSNKYMGILGSDISFFTNLYRSVGARLWKVNSVDDVELTMNSGKAKEFTEFLQKCLKDGVLEGGTVFTDEFNRSINDGRYATFINENWMGNTYKEQNPSLKGKMVVAAPPSWKGQPYQSSSVGSMMSVSAACPKEKQAAALAFINWLDSDKDAIQSWQDTNNGNFFMAASVYQDDENQRNKKETDGYYANDDVNAVYFDSMDKVNTDWEYLPFMSQVEVVFNDVIVPQMNENGDLVGAMAKAQQELKTYAKDNGFKVTTDAD
# Columns and labels:
# Test in all cases: glycan array binding signal (z-score within array); higher = stronger binding
# Details in all cases: glycan notation: IUPAC condensed, linker removed
# Gal6S(b1-4)GlcNAc6S = target: Gal6S(b1-4)GlcNAc6S
# Summary of the method: (§1)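 The binding signal is a Z-score computed within each array and averaged over linkers. Arrays of the same protein sequence at different concentrations or buffers were also averaged together. Data originate from 3228 arrays in the Consortium for Functional Glycomics database, kept only where the protein sequence was available.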
# [1] = target: GalNAc(b1-4)GlcNAc(b1-2)Man(a1-3)[GalNAc(b1-4)GlcNAc(b1-2)Man(a1-6)]Man(b1-4)GlcNAc(b1-4)GlcNAc
# Summary of the method: as §1
# [2] = target: GlcNAc(a1-4)Gal(b1-3)GlcNAc
# Summary of the method: as §1
# [3] = target: GlcNAc(a1-4)Gal(b1-4)GlcNAc(b1-3)Gal(b1-4)[Fuc(a1-3)]GlcNAc(b1-3)Gal(b1-4)[Fuc(a1-3)]GlcNAc
# Summary of the method: as §1
# [4] = target: GlcNAc(b1-2)Man(a1-3)[GlcNAc(b1-4)][GlcNAc(b1-2)Man(a1-6)]Man(b1-4)GlcNAc(b1-4)GlcNAc
# Summary of the method: as §1
# [5] = target: GlcNAc(b1-3)Gal(b1-4)GlcNAc
# Summary of the method: as §1
# [6] = target: GlcNAc(b1-3)[GlcNAc(b1-4)][GlcNAc(b1-6)]GlcNAc
# Summary of the method: as §1
# Kdn(a2-3)Gal(b1-4)GlcNAc = target: Kdn(a2-3)Gal(b1-4)GlcNAc
# Summary of the method: as §1
# [7] = target: Man(a1-2)Man(a1-2)Man(a1-3)Man
# Summary of the method: as §1
# [8] = target: Man(a1-2)Man(a1-3)[Man(a1-6)]Man(a1-6)[Man(a1-2)Man(a1-3)]Man(b1-4)GlcNAc(b1-4)GlcNAc
# Summary of the method: as §1
# [9] = target: Man(a1-3)[Man(a1-6)]Man(b1-4)GlcNAc(b1-4)[Fuc(a1-6)]GlcNAc
# Summary of the method: as §1
# [10] = target: Neu5Ac(a2-3)Gal(b1-4)GlcNAc(b1-2)Man
# Summary of the method: as §1
# [11] = target: Neu5Ac(a2-3)Gal(b1-4)GlcNAc(b1-3)Gal
# Summary of the method: as §1
# [12] = target: Neu5Ac(a2-3)Gal(b1-4)GlcNAc(b1-3)Gal(b1-4)GlcNAc(b1-3)GalNAc
# Summary of the method: as §1
# [13] = target: Neu5Ac(a2-3)Gal(b1-4)GlcNAc(b1-3)Gal(b1-4)GlcNAc(b1-6)[Gal(b1-3)]GalNAc
# Summary of the method: as §1
# [14] = target: Neu5Ac(a2-3)Gal(b1-4)GlcNAc(b1-3)GalNAc
# Summary of the method: as §1
# [15] = target: Neu5Ac(a2-3)Gal(b1-4)[Fuc(a1-3)]GlcNAc(b1-3)GalNAc
# Summary of the method: as §1
# [16] = target: Neu5Ac(a2-3)Gal6S(b1-4)[Fuc(a1-3)]GlcNAc
# Summary of the method: as §1
# [17] = target: Neu5Ac(a2-6)Gal(b1-4)GlcNAc(b1-3)Gal(b1-4)GlcNAc(b1-3)Gal(b1-4)GlcNAc(b1-2)Man(a1-3)[Neu5Ac(a2-6)Gal(b1-4)GlcNAc(b1-3)Gal(b1-4)GlcNAc(b1-3)Gal(b1-4)GlcNAc(b1-2)Man(a1-6)]GalNAc
# Summary of the method: as §1
# [18] = target: Neu5Ac(a2-6)Gal(b1-4)GlcNAc(b1-6)[Gal(b1-3)]GalNAc
# Summary of the method: as §1
# [19] = target: Neu5Ac(a2-6)GalNAc(b1-4)GlcNAc
# Summary of the method: as §1
# [20] = target: Neu5Ac(a2-6)GlcNAc(b1-4)GlcNAc
# Summary of the method: as §1
# [21] = target: Neu5Ac(a2-6)GlcNAc(b1-4)GlcNAc(b1-4)GlcNAc
# Summary of the method: as §1
# [22] = target: Neu5Ac(a2-8)Neu5Ac(a2-3)Gal(b1-3)GalNAc(b1-4)[Neu5Ac(a2-8)Neu5Ac(a2-3)]Gal(b1-4)Glc
# Summary of the method: as §1
# [23] = target: Neu5Gc(a2-3)Gal(b1-4)[Fuc(a1-3)]GlcNAc
# Summary of the method: as §1
binder,measurement,setting,value
B1,glycan array binding signal (z-score),Gal6S(b1-4)GlcNAc6S,-0.133
same,glycan array binding signal (z-score),[1],1.83
same,glycan array binding signal (z-score),[2],-0.103
same,glycan array binding signal (z-score),[3],0.11
same,glycan array binding signal (z-score),[4],0.002
same,glycan array binding signal (z-score),[5],-0.138
same,glycan array binding signal (z-score),[6],-0.13
same,glycan array binding signal (z-score),Kdn(a2-3)Gal(b1-4)GlcNAc,-0.061
same,glycan array binding signal (z-score),[7],-0.128
same,glycan array binding signal (z-score),[8],-0.161
same,glycan array binding signal (z-score),[9],-0.128
same,glycan array binding signal (z-score),[10],0.015
same,glycan array binding signal (z-score),[11],-0.111
same,glycan array binding signal (z-score),[12],-0.094
same,glycan array binding signal (z-score),[13],-0.087
same,glycan array binding signal (z-score),[14],0.727
same,glycan array binding signal (z-score),[15],0.158
same,glycan array binding signal (z-score),[16],-0.194
same,glycan array binding signal (z-score),[17],0.344
same,glycan array binding signal (z-score),[18],-0.046
same,glycan array binding signal (z-score),[19],-0.178
same,glycan array binding signal (z-score),[20],-0.027
same,glycan array binding signal (z-score),[21],-0.081
same,glycan array binding signal (z-score),[22],-0.004
same,glycan array binding signal (z-score),[23],-0.012
